Our source for the binding signal values is paper PMC7862700, “An all-to-all approach to the identification of sequence-specific readers for epigenetic DNA modifications on cytosine”.

What all share (test): DAPPL (digital affinity profiling via proximity ligation, sequencing); 10 mM Tris-HCl pH 7.5, 50 mM NaCl, 1 mM DTT, 4% glycerol, room temperature, 30 min; GST-TFs on glutathione beads, 16-mer random dsDNA library, 0.1% formaldehyde crosslink after washing; high values mean tight binding
Holding throughout (settings): protein: recombinant; tags: N-terminal GST; dsDNA, one strand shown

One assay concerns the target T1, FLI1 (Homo sapiens, UniProt Q01543 1-452).
T1 sequence: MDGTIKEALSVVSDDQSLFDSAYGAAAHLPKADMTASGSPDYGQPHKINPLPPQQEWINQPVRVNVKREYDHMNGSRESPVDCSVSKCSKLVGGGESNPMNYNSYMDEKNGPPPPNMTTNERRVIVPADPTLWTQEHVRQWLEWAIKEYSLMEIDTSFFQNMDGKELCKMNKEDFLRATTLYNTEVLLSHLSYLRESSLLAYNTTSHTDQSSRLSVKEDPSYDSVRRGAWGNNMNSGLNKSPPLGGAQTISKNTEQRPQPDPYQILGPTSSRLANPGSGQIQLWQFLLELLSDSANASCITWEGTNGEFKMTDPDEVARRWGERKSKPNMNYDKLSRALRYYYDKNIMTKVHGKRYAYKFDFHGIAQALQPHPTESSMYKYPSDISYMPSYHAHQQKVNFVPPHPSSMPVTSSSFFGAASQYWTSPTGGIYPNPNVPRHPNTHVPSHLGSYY
The method, boiled down:
(§1)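 Binding signal is given per hexamer as its read frequency for a factor divided by its frequency in the tag-only sample. GST-fused human transcription factors were expressed in yeast, captured on glutathione beads, barcoded with DNA and pooled with that sample, then incubated with 200 nmole of a 16-mer random double-stranded DNA library in Tris/NaCl/DTT/glycerol buffer for 30 min at room temperature. The pools were then washed, crosslinked, proximity-ligated, amplified by PCR and sequenced on an Illumina NextSeq500.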

The next assay deals with T2, ELK1 (Homo sapiens, UniProt P19419 1-428).
T2 sequence: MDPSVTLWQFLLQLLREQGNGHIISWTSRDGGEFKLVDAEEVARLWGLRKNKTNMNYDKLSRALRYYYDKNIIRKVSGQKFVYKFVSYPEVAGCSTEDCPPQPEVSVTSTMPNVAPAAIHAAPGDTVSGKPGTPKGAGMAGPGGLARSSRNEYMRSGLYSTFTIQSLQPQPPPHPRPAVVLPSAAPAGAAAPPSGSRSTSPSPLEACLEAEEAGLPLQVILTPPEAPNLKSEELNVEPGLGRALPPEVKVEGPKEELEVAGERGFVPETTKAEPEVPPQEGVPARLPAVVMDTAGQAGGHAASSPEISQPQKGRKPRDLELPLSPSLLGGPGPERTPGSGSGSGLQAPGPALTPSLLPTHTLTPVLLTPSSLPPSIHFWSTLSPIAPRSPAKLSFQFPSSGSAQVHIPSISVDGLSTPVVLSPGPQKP
The method, boiled down: as §1

For a further assay, the target named is T3, GABPA (Homo sapiens, UniProt Q06546 1-454).
T3 sequence: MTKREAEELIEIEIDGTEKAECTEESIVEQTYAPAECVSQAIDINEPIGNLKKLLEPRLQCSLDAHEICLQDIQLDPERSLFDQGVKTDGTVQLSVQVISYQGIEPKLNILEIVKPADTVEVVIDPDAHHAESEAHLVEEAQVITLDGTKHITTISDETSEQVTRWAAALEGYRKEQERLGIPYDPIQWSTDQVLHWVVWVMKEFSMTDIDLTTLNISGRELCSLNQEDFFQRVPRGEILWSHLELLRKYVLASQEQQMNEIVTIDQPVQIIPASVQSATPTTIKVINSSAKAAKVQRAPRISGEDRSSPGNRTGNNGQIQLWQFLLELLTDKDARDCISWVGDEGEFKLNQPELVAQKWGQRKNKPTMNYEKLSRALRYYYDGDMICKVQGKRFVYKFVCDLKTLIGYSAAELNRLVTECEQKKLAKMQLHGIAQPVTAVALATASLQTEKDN
The method, boiled down: as §1

For the next assay, the target named is T4, ERG (Homo sapiens, UniProt P11308 1-479).
T4 sequence: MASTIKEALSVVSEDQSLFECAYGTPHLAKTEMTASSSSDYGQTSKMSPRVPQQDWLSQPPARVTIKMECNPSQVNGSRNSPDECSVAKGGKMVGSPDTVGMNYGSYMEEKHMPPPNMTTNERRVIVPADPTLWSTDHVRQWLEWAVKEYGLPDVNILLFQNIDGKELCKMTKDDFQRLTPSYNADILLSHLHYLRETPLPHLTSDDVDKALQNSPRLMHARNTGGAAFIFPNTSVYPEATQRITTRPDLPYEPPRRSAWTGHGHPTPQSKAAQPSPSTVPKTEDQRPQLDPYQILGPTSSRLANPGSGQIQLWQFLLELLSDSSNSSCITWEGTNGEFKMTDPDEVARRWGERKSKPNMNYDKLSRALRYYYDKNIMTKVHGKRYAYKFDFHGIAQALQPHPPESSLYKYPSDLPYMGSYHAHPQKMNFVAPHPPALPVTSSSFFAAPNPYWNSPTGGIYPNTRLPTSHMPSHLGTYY
The gist of the method: as §1

The target of the next assay is ELF1 (Homo sapiens, UniProt P32519 1-619). The gist of the method:
as §1

The next assay addresses T5, EHF (Homo sapiens, UniProt Q9NZC4 1-300).
T5 sequence: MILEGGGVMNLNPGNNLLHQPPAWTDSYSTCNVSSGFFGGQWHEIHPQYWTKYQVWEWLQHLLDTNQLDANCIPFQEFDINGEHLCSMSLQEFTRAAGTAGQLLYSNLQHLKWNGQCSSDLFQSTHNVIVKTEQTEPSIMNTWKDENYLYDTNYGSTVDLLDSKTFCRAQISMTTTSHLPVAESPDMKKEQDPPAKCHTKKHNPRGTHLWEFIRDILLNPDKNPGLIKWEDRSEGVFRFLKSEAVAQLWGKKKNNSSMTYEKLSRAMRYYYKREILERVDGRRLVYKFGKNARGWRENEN
The method, boiled down:
as §1

A further assay addresses SPI1 (Homo sapiens, UniProt P17947 1-270). The method, boiled down:
as §1

The target of a further assay is SPIB (Homo sapiens, UniProt Q01892 1-262). The gist of the method: as §1
A further assay has as its target T6, ELK3 (Homo sapiens, UniProt P41970 1-407).
T6 sequence: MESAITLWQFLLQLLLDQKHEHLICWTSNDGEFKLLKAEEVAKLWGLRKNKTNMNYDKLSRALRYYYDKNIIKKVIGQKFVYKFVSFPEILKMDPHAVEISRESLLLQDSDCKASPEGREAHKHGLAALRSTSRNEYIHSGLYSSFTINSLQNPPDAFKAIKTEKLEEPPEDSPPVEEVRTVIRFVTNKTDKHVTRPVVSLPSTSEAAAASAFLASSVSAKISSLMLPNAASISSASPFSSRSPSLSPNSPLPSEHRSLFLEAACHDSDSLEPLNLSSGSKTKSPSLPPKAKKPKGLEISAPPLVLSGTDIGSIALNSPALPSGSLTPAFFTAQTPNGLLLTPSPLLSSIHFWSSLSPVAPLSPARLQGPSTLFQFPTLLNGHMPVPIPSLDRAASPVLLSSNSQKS
The gist of the method: as §1

In a further assay the target is T7, FEV (Homo sapiens, UniProt Q99581 1-238).
T7 sequence: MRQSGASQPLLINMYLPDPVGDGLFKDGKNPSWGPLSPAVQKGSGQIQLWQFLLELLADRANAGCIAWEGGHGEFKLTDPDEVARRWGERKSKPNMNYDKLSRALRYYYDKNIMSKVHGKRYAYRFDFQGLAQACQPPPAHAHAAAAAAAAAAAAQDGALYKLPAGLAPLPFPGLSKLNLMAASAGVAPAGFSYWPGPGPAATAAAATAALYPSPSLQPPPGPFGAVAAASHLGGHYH
The gist of the method: as §1

In a further assay the target is ETV5 (Homo sapiens, UniProt P41161 1-510). The method, boiled down:
as §1

Another assay concerns the target T8, SPIC (Homo sapiens, UniProt Q8N5J4 1-248).
T8 sequence: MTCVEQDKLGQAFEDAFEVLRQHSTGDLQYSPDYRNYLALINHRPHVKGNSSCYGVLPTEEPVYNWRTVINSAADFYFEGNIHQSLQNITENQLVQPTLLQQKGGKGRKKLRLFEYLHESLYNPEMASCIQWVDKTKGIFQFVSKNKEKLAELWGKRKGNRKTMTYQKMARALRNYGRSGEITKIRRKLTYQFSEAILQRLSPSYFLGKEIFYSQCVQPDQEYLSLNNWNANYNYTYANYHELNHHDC
The method, boiled down:
as §1

A further assay addresses ELF4 (Homo sapiens, UniProt Q99607 1-663). The method, boiled down: as §1
The target of the next assay is T9, ELK4 (Homo sapiens, UniProt P28324-2 1-405).
T9 sequence: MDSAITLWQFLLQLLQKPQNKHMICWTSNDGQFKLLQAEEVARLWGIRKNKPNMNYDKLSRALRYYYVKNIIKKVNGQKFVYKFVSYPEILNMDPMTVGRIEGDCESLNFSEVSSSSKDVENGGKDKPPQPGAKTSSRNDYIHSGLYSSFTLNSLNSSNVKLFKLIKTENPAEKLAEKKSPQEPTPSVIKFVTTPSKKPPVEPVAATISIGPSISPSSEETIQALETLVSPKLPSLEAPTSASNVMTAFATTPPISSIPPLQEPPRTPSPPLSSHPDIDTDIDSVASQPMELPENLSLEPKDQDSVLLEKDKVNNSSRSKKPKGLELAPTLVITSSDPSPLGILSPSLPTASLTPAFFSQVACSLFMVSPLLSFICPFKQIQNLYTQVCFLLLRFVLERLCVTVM
The method, boiled down: as §1

Another assay deals with T10, ELF3 (Homo sapiens, UniProt P78545 1-371).
T10 sequence: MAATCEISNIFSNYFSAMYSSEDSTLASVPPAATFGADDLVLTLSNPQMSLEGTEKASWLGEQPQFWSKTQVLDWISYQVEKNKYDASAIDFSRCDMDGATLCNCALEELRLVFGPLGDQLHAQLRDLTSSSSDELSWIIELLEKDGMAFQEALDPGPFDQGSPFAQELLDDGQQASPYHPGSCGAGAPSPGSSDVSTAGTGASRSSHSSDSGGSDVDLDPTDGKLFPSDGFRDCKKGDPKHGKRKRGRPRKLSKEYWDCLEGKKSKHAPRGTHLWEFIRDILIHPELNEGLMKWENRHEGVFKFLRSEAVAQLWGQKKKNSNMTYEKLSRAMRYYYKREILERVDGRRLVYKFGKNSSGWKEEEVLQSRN
The gist of the method: as §1

The target of a further assay is CRX (Homo sapiens, UniProt O43186 1-299). The method, boiled down: as §1
The next assay concerns the target ETV1 (Homo sapiens, UniProt P50549 1-477). The gist of the method: as §1

ELF1, sequence (P32519 whole entry): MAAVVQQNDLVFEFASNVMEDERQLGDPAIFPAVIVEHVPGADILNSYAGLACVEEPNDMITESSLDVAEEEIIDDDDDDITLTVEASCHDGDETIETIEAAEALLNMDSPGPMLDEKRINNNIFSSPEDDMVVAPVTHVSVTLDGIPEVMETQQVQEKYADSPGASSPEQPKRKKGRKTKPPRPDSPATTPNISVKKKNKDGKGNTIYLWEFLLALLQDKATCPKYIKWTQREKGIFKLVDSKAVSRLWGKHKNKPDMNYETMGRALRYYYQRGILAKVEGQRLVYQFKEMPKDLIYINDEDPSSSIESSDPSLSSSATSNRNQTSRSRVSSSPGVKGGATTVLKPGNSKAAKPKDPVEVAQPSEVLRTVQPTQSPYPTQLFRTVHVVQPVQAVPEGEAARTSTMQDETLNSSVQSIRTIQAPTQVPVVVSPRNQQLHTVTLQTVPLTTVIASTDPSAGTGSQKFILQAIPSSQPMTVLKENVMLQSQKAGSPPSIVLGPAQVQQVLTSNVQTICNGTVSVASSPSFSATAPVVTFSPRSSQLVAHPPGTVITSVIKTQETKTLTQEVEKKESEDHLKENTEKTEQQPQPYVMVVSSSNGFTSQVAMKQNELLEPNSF
ETV5, sequence (P41161 whole entry): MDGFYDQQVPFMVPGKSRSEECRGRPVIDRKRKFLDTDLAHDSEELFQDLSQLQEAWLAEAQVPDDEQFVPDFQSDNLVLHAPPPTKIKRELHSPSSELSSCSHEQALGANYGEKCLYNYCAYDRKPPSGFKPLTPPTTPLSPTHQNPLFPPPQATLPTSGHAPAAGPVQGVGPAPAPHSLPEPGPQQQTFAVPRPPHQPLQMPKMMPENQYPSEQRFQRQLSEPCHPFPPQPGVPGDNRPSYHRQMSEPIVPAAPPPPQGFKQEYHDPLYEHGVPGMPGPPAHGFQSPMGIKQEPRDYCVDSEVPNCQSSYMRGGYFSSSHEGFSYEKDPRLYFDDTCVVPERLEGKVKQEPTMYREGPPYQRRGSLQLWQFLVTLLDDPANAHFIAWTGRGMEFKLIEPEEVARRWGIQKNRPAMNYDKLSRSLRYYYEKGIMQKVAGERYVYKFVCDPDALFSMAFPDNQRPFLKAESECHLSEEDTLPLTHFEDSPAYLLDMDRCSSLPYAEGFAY
ELF4, sequence (Q99607 whole entry): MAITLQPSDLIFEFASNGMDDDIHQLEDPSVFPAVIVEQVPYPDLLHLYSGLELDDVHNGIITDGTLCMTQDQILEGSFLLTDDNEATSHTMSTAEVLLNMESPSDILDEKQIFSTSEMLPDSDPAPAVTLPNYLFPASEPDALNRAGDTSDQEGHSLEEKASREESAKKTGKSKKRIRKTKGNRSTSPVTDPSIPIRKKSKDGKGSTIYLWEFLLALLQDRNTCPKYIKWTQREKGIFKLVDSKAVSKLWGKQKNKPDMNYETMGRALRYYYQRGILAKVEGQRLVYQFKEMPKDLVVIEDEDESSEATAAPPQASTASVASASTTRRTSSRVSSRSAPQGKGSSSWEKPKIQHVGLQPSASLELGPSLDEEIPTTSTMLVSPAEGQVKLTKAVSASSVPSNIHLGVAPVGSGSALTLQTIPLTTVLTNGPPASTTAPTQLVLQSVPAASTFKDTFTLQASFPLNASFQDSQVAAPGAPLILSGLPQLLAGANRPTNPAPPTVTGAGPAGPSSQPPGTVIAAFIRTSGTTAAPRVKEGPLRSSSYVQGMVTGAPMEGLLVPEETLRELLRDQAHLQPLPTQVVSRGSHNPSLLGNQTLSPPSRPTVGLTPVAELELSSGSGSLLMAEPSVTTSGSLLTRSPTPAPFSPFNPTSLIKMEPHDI
ETV1, sequence (P50549 whole entry): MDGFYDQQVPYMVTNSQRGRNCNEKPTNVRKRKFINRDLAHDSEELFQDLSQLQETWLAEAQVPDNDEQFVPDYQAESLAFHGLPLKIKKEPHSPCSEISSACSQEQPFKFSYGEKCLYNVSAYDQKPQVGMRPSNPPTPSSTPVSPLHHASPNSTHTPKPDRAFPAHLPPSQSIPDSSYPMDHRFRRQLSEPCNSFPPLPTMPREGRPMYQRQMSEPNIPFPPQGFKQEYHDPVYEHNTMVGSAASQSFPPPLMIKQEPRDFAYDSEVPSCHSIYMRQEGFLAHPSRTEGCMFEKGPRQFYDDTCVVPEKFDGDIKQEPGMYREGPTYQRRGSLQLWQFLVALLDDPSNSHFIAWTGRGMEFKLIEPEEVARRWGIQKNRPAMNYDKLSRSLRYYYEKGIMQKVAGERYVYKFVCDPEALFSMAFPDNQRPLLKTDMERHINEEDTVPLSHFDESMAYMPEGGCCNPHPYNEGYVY
SPIB, sequence (Q01892 whole entry): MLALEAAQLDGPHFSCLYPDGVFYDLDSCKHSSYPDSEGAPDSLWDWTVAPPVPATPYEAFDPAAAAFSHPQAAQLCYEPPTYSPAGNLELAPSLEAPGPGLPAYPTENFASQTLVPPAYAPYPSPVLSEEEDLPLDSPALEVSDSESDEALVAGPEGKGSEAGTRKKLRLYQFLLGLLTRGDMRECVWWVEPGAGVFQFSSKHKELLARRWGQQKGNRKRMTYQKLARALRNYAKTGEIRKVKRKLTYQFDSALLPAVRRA
CRX, sequence (O43186 whole entry): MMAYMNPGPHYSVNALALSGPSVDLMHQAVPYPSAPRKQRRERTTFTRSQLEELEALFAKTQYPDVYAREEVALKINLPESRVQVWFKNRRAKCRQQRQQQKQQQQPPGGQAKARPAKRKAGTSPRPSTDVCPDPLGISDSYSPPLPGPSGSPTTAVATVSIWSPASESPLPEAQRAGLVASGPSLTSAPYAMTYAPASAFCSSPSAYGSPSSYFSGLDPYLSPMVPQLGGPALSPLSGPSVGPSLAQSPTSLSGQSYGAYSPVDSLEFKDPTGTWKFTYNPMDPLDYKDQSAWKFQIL

For the sequence ATATGA, the binding signal with FLI1 was 1.11 fold enrichment (6-mer frequency, TF over GST control); with ELK1 it was 1.07 fold enrichment (6-mer frequency, TF over GST control); with GABPA, 1.1 fold enrichment (6-mer frequency, TF over GST control); with ERG it was 1.14 fold enrichment (6-mer frequency, TF over GST control); in the assay with ELF1, 1.06 fold enrichment (6-mer frequency, TF over GST control); with EHF it was 1.07 fold enrichment (6-mer frequency, TF over GST control). Also, the binding signal with SPI1 was 1.1 fold enrichment (6-mer frequency, TF over GST control); with SPIB, 1.1 fold enrichment (6-mer frequency, TF over GST control); with ELK3, 1.18 fold enrichment (6-mer frequency, TF over GST control); with FEV it was 1.03 fold enrichment (6-mer frequency, TF over GST control); with ETV5, 1.11 fold enrichment (6-mer frequency, TF over GST control); with SPIC it was 1.16 fold enrichment (6-mer frequency, TF over GST control). For the same sequence, the binding signal with ELF4 is 1.1 fold enrichment (6-mer frequency, TF over GST control); with ELK4, 1.19 fold enrichment (6-mer frequency, TF over GST control); in the assay with ELF3, 1.1 fold enrichment (6-mer frequency, TF over GST control); with CRX, 1.02 fold enrichment (6-mer frequency, TF over GST control); in the assay with ETV1, 1.05 fold enrichment (6-mer frequency, TF over GST control).

On to CCAATG, for which the binding signal with FLI1 is 1.14 fold enrichment (6-mer frequency, TF over GST control); with ELK1 it was 1.11 fold enrichment (6-mer frequency, TF over GST control); in the assay with GABPA, 1.14 fold enrichment (6-mer frequency, TF over GST control); in the assay with ERG, 1 fold enrichment (6-mer frequency, TF over GST control); with ELF1, 1.15 fold enrichment (6-mer frequency, TF over GST control); in the assay with EHF, 1.03 fold enrichment (6-mer frequency, TF over GST control). Further, the binding signal with SPI1 is 1.08 fold enrichment (6-mer frequency, TF over GST control); with SPIB it was 1.15 fold enrichment (6-mer frequency, TF over GST control); with ELK3, 1.08 fold enrichment (6-mer frequency, TF over GST control); in the assay with FEV, 1.1 fold enrichment (6-mer frequency, TF over GST control); in the assay with ETV5, 1.03 fold enrichment (6-mer frequency, TF over GST control); with SPIC it was 1.03 fold enrichment (6-mer frequency, TF over GST control). The binding signal with ELF4 is 1.13 fold enrichment (6-mer frequency, TF over GST control); with ELK4 it was 1.13 fold enrichment (6-mer frequency, TF over GST control); with ELF3, 1.05 fold enrichment (6-mer frequency, TF over GST control); with ETV1 it was 1.06 fold enrichment (6-mer frequency, TF over GST control).
